Only some compounds are listed: those with a hit (about 12% of all), similar ones and a draw of the others.
Sfp inh – Sfp phosphopantetheinyl transferase inhibition; Q9F4F7; Biochemical Sfp PPTase activity, qHTS; Potency, µM, without a hit: largest response in the series, negative = inhibition, most hits filed as inhibitors; 3.5% of 310,000 active; AID 1490;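 note: the enzyme is Sfp with the accession as filed and its product quenches rhodamine fluorescence; 0% = enzyme reaction without inhibitor and -100% = no enzyme wells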
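Reaction rates are the 30-min fluorescence difference (ex 525, em 598 nm) in wells containing 15 nM Sfp, 5 uM rhodamine-CoA and 12.5 uM BHQ-2-YbbR at pH 7.6 with 10 mM MgCl2.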
HP1b binding inh – HP1-beta chromodomain-methylated histone interaction inhibition; 0.56% of 390,000 active; Potency, µM (titrated, usually from 114 µM), for the others: at the top dose activity change, negative = inhibition, most hits filed as inhibitors; P83916; AlphaScreen HP1-beta / biotin-H3K9me3 peptide binding; AID 540317; note: nearly all actives have a fitted effect of over 70% in size
Target sequence (P83916 whole entry, looked up): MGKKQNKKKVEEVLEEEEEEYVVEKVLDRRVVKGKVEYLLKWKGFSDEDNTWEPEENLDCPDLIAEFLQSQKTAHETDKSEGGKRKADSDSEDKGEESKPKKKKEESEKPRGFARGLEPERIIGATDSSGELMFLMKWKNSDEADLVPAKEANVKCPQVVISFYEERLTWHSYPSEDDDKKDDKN
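HP1-beta protein (50 nM final) preincubated 30 min at room temperature with biotinylated H3(1-18)K9me3 peptide (50 nM) in PBS pH 7.4, 0.01% Tween-20, then compound added for 30 min. AlphaScreen streptavidin donor/nickel chelate acceptor beads (10 ug/mL final), 30 min dark, luminescence read.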
JMJD2A Tudor – JMJD2A Tudor domain (human) inhibition | Potency, µM (top dose mostly 114 µM), for inactives: at the top dose activity change, negative = inhibition, usual class: inhibitors | AID 504339 | 4.4% of 390,000 active | O75164 | AlphaScreen JMJD2A-Tudor / H3K4me3 peptide binding; note: % is set by controls: 0 for no effect and ±100 for the full control effect; nearly all actives have a fitted effect of over 50% in size
BAZ2B inh – blocks human BAZ2B; Q9UIF8; AlphaScreen BAZ2B-H3K14Ac peptide displacement; Potency, µM (top dose mostly 114 µM), for the others: at the highest dose activity change, negative = inhibition, most hits filed as inhibitors; 4.4% of 360,000 active; AID 504333; note: % is set by controls: 0 for no effect and ±100 for the full control effect; nearly all actives have a fitted effect of over 60% in size
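AlphaScreen displacement: compounds (up to 110uM) incubated 30 min at room temperature with a preformed 50 nM BAZ2B/50 nM biotinylated H3K14Ac peptide complex in PBS pH 7.4 with Tween-20. Donor and acceptor beads at 10 ug/mL final added, 20 min light-protected before reading.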
G9a inh – G9a (human) methyltransferase inhibition; 8.8% of 350,000 active; Q96KQ7; Potency, µM (titrated, usually from 102 µM), for inactives: at the top dose activity, negative = inhibition, hits mostly inhibitors; G9a H3K9 monomethylation, AlphaScreen, 2 h; AID 504332; note: % is set by controls: 0 for no effect and ±100 for the full control effect; nearly all actives have a fitted effect of over 75% in size
Target sequence (Q96KQ7 913-1193 limits assumed): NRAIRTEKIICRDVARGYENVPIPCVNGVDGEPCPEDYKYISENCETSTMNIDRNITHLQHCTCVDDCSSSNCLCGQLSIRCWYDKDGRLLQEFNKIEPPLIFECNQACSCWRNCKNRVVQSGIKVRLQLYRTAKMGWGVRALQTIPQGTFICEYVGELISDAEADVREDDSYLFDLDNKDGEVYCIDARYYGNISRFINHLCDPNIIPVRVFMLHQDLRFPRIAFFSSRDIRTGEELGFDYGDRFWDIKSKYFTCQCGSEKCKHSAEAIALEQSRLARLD
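Step 1: enzyme (final 20 nM) with compound, 15 min RT. Step 2: substrate peptide 500 nM and SAM 20 uM, 2 h RT. Step 3: anti-H3K9me1 antibody and AlphaScreen beads, 10 min, then plate read.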
* marks the source's active call; other numbers are inactive results; ? = inconclusive; nt = no result given; [ ] = another dose, or the depositor's remark. Calls come from the whole dose curve; as a rule, active = well fitted curve in the direction sought with a large enough effect; inconclusive = small, poorly fitted or top-dose-only effect, or another doubt; inactive = no such curve, though single readings can be large; an effect the other way counts as inactive or inconclusive. Potency is the fitted concentration of half-maximal effect.

SMILES	Sfp inh	HP1b binding inh	JMJD2A Tudor	BAZ2B inh	G9a inh
O=C(NCCC1CCCCN1S(=O)(=O)c1ccc(F)cc1)C(=O)NCc1ccccn1 (stereo not given)	nt	38%	-2%	-4%	2%[0.501 µM]
Cc1ccc(-n2nc3cc(C)c(N)cc3n2)cc1	-18%	3%	-20%	?	1.6µM*
CC(C)CCOc1cccc(C2c3c(oc4ccccc4c3=O)C(=O)N2CCCN2CCOCC2)c1 (stereo not given)	nt	42%	-25%	nt	nt
CCOC(=O)c1ccc(NC2=CC(=O)C(=O)c3ccccc32)cc1	50µM*	?	?	?	?
Nc1c(C(=O)O)sc2nc(-c3ccccc3)cc(-c3ccc(Cl)cc3)c12	-21%	10%	?	?	-9%
COCCCNC(=O)C(=O)NCCCOC(C)C	21%	35%	5.6µM*	-2%	5%[59 µM]
CC(C)C(=O)O/N=C(\N)c1ccccn1	21%	17%	-3%	4%	-26%[59 µM]
CC(=O)Oc1cccc(N2C(=O)C3C(C2=O)C2C=CC3C23CC3)c1 (stereo not given)	10%	26%	-11%	1%	45µM*
CCOC(=O)c1cccc(NC(=O)CC2C(=O)N(c3ccc(F)cc3)C(=O)N2C(C)C)c1 (stereo not given)	nt	30%	9%	-7%	-1%[59 µM]
COc1ccccc1Nc1ccc2c(O)cc(S(=O)(=O)O)cc2c1	nt	22µM*	20µM*	nt	nt
Cc1ccc(CN2CCSc3ccc(C(=O)N4CCN(c5ccccc5)CC4)cc32)cc1	nt	0%	?	-16%	18µM*
CC(C)(C)C(=O)NC1CC(=O)N(c2ccc3c(c2)OCCO3)C1 (stereo not given)	nt	6%	-7%	-15%	8%[59 µM]
COC(=O)NC(c1cccc(F)c1)[C@@]1(C(=O)OC)CCCC1=O (stereo not given in full)	25%	nt	nt	nt	nt
CCCCC1CCC(C(=O)Nc2ccc(S(=O)(=O)Nc3nccs3)cc2)CC1 (stereo not given)	9%	-5%	-25%	-30%	45µM*
CCc1nc2ccc(Cc3ccc4nc(CC)[nH]c4c3)cc2[nH]1	9%	45%	-10%	-14%	45µM*
Cc1ccc(S(=O)(=O)C/N=C(/NC(=S)N(c2ccccc2)c2ccccc2)c2ccccc2)cc1	32µM*	9%	?	14%	10µM*
COc1ccc(CCC(=O)Nc2ccc(Cn3ccnc3)cc2)cc1	11%	18%	-27%	-9%	nt
CCn1ncc(NC(=S)Nc2ccc(OC)c(OC)c2)c1C(N)=O	32µM*	0%	?	79µM*	45µM*
Cc1n[nH]c(=S)n1/N=C/c1ccccc1	4%	24%	4µM*	-7%	10µM*
Cc1oc2ncn(CC(C)C)c(=O)c2c1C(=O)NCCCN1CCCCC1C (stereo not given)	nt	6%	-9%	4%[57.1 µM]	-1%[59 µM]
CCOC(=O)COc1ccc(C)cc1C(=O)c1ccn2nc(-c3ccc(C)cc3)cc2n1	nt	26%	0%	-11%	20%[59 µM]
Nc1nc(NC(=O)c2ccccc2)nn1-c1ccccc1	-8%	61%	-9%	?	15%
COc1ccc(NC(=O)CN(C)CC(=O)Nc2cccc(F)c2)cc1S(=O)(=O)N1CCCCC1	nt	?	2.8µM*	nt	nt
CCN(CC)CCC(c1ccc(N(C)C)cc1)c1c(OC)cc(OC)c2c1OC(=O)CC2c1ccc(N(C)C)cc1 (stereo not given)	9%	14µM*	13µM*	nt	nt
c1ccc(Nc2ncncc2-c2ccc3c(c2)OCO3)cc1	2%	nt	nt	nt	2%[0.501 µM]
SMILES	Sfp inh	HP1b binding inh	JMJD2A Tudor	BAZ2B inh	G9a inh
COc1ccccc1N1CCN(c2nc3ccc(C(=O)c4ccccc4)cc3n3c(C)nnc23)CC1	nt	36%	-4%	-17%	?
CCCCn1c(SCC(=O)c2ccc(O)c(O)c2)nc2ccsc2c1=O	1%	?	?	?	7%[59 µM]
Cc1ccc(-n2c(N)c(-c3nc4ccccc4n3C)sc2=S)cc1	-66%	?	?	?	3.5µM*
CN(C)CC[C@H](c1ccc(Cl)cc1)c1ccccn1	17%	nt	nt	nt	22%[21.5 µM]
NCCCC[C@H](NC(=O)[C@H](Cc1c[nH]c2ccccc12)NC(=O)[C@H](CC(=O)O)NC(=O)[C@H](Cc1cnc[nH]1)NC(=O)[C@H](CO)NC(=O)[C@H](Cc1c[nH]c2ccccc12)NC(=O)[C@H](Cc1cnc[nH]1)NC(=O)[C@@H]1CCC(=O)N1)C(=O)N1CCC[C@H]1C(=O)NCC(N)=O	-26%	nt	nt	nt	nt
COc1ccc(C(=O)CSc2nnc(CNC(=O)c3ccc(OC)cc3)n2C)cc1	-10%	15%	50µM*	4%	?
CCN1CCN(S(=O)(=O)c2ccc(Cl)c(C(=O)N(C)Cc3ccc(C(C)(C)C)cc3)c2)CC1	nt	7%	?	nt	nt
O=C(Nc1cccc(-c2ccc(N3CCCCC3)nn2)c1)c1ccc(Br)o1	nt	7%	-15%	-6%	28µM*
CN1CCN(C(=S)NC(=O)c2cccc(S(=O)(=O)N(C)C)c2)CC1	?	-9%	-26%	-31%	14µM*
O=C(NC1CCSc2ccccc21)c1ccc([N+](=O)[O-])cc1 (stereo not given)	18%	31%	-15%	-26%	-11%
Cc1ccc(C)n1-c1c(C(=O)NCCCN2CCN(c3ccc(F)cc3)CC2)sc2ncccc12	nt	-3%[57 µM]	50µM*	?	-45%[59 µM]
Clc1ccc2nc(-c3cccs3)c(Nc3ccc4c(c3)OCCO4)n2c1	nt	83%	-3%	-1%	4%[59 µM]
Cc1ccc(N2CC(C(=O)Nc3nnc(SCCN4CCOCC4)s3)CC2=O)cc1C (stereo not given)	-6%	29%	-13%	-13%	-35%[12.7 µM]
Cc1ccc(C(C)C)cc1OCC(=O)NC1CCCCCCC1	nt	123%	93%	71%	78%[59 µM]
S=C(Nc1ccc(CN2CCCCC2)cc1)Nc1cccc(Cl)c1Cl	-8%	22%	?	-25%	40µM*
CC(=O)Nc1scc(C)c1-c1nc2ccccc2s1	-18%	123%	74%	48%	54%
O=C(CCl)Nc1cc(SCC(O)CO)cc([N+](=O)[O-])c1 (stereo not given)	71µM*	46%	-24%	-36%	50µM*
CC(C)(C)c1ccc(COn2c(=O)c(-c3ccco3)[n+]([O-])c3ccccc32)cc1	56µM*	28%	9%	-10%	?
CCOC(=O)c1[nH]c(C)c(C(=O)NC2CCCCC2)c1C	5%	43%	-10%	10%	79µM*
CC(N)(C(=O)O)c1ccc(C(=O)O)cc1 (stereo not given)	56µM*	nt	nt	nt	17%[12.7 µM]
CCn1c2ccccc2c2cc(CN3CCN(Cc4ccccc4Cl)CC3)ccc21	nt	?	7.1µM*	50µM*	3.5µM*
COc1ccccc1-n1c(=S)[nH]c2c(sc(=S)n2-c2ccccc2C)c1=O	-12%	?	79µM*	-24%	?
COc1ccc(NC(=O)Cc2nnc(SCC(=O)c3ccc(F)cc3)n2C)cc1	5%	9%	-14%	-1%	17%[59 µM]

Screening results (PubChem BioAssay)
